# Bioassay records (PubChem BioAssay)
# TROY NFkB inh: inhibitors of TROY-driven NF-kB signaling, primary screen, Q293 LMP1-TROYcd cells, NF-kB luciferase, uHTS; Q293 LMP1-TROYcd NF-kB luciferase reporter, 4 h; inhibition, % at 10 µM; hit rate 0.98% among 360,000;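 active means compounds whose plate-normalised and pattern-corrected inhibition of the luciferase reporter signal at the single screening dose is 50% or more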
# Peg3 prom inh: Peg3 promoter-driven luciferase inhibitors, primary screen, cell-based, HeLa, luciferase luminescence; HeLa PEG-Prom luciferase reporter, overnight; inhibition, % at 20 µM; hit rate 1.7% among 360,000;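 active means inhibition of at least 50% at 20 µM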
# TWEAK-Fn14 inh: inhibitors of TWEAK-Fn14 signaling, primary screen, luciferase reporter cells, uHTS; AID 1159606, 2016; hit rate 2% among 360,000; TWEAK-stimulated Fn14 reporter cells, luciferase luminescence, 8 h; inhibition, % at 10 µM; in the data active means inhibition above about 50%
# KKLEB tox: cytotoxicity in KKLEB CF airway cells, primary screen, cytotoxicity control for CF NF-kB inhibitor project, cell-based, uHTS, fluorescence assay plates; activity change (cytotoxicity), % at 5 µM; hit rate 0.36% among 360,000; KKLEB CF airway cells viability, ATPlite luminescence, overnight; hits give low values; cells stimulated with P. aeruginosa culture filtrate; AID 602141, 2011;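 active means corrected activity change at or below -50% at 5 µM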
# CF NFkB inh: inhibitors of PAF-induced NF-kB signaling, primary screen, cell-based, GFP fluorescence, uHTS | hit rate 0.86% among 360,000 | KKLEB NF-kB-GFP reporter, GFP fluorescence overnight | inhibition, % at 5 µM;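 active means at least 50% inhibition at 5 µM, scaled per plate between neutral and stimulator controls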;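 further: PAF is a Pseudomonas aeruginosa culture filtrate used as stimulus; plate controls were PAF-stimulated DMSO wells for no effect and unstimulated DMSO wells for full effect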
# HIF-2a block: HIF-2a reporter inhibitors, primary screen, luminescence, 786-0 RCC cells; hit rate 0.72% among 360,000; 786-0 RCC cells HIF-2a reporter, luciferase luminescence, overnight; inhibition, % at 18.8 µM; AID 624352, 2012;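 active means inhibition of the luminescence signal of 40% or more relative to plate controls, in a single-dose primary screen at 18.75 µM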
# Mdm2 MdmX conf: retested Mdm2-MdmX interaction blockers, confirmation, cell-based, luminescence, single concentration, set 2. shares compounds with HIF-2a block. SaOS-2 split-luciferase Mdm2/MdmX complementation. inhibition, % at 8 µM. hit rate 99% among 740;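 active means mean inhibition of the luminescence signal across two replicates at or above 26 percent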
# Target sequence (O15151 whole entry, looked up): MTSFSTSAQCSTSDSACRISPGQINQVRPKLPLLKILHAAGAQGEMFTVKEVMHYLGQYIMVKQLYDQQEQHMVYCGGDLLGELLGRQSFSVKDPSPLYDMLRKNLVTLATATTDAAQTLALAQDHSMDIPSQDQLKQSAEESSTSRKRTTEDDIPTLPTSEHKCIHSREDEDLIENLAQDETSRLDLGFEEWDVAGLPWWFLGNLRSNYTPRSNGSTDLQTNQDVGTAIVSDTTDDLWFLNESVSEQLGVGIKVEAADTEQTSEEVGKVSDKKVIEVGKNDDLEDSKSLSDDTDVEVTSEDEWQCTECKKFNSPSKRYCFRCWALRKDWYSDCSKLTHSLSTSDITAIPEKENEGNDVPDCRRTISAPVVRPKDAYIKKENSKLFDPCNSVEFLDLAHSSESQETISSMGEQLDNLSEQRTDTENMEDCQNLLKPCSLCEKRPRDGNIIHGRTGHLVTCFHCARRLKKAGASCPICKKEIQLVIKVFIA
# Target sequence (Q00987 whole entry, looked up): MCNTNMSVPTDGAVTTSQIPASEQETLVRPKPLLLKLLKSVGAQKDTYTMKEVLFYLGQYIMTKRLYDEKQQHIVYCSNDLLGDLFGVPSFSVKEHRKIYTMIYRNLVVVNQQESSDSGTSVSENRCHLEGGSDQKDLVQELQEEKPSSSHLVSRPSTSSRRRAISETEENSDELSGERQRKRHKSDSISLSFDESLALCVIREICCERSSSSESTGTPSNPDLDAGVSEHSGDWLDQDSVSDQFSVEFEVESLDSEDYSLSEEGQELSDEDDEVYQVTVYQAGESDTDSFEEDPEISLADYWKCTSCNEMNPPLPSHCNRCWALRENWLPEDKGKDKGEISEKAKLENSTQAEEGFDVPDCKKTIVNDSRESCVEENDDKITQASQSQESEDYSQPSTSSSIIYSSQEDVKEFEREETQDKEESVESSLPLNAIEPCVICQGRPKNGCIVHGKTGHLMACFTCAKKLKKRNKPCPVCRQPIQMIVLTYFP
# HIF-2a inh conf: HIF-2a reporter inhibitor retest, confirmation, luminescence, 786-0 RCC cells | shares compounds with HIF-2a block | HIF-2a luciferase reporter luminescence, overnight | inhibition, % at 18.8 µM | hit rate 56% among 1,800;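 active means mean inhibition across four replicates of at least 40 percent at the single tested concentration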
# HIF-1a cs: HIF-1a luciferase reporter signal reduction – MiaPaCa-2 cells, single concentration, counter-screen for HIF-2a inhibitor project, confirmation. shares compounds with HIF-2a block. MiaPaCa-2 HIF-1a luciferase reporter, desferoxamine, overnight. inhibition, % at 18.8 µM. hit rate 72% among 1,800;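 active means mean inhibition of the reporter signal across four replicates at the single tested dose of 50% or more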
# * hit, by the source's call; · = no result shown. Rows were chosen to be rich in hits. Some 4% of all compounds tested hit in one or more screens of this group.
SMILES,TROY NFkB inh,Peg3 prom inh,TWEAK-Fn14 inh,KKLEB tox,CF NFkB inh,HIF-2a block,Mdm2 MdmX conf,HIF-2a inh conf,HIF-1a cs
O=C(CN(c1ccc(Br)cc1)S(=O)(=O)c1ccc(Cl)c([N+](=O)[O-])c1)NCC1CCCO1 (stereo not drawn),13,95*,55*,-13,48,86*,·,32,103*
CCOc1ccc(OCc2cccc(C(=O)N3CCOCC3)c2)cc1,-83,21,12,-11,15,65*,·,77*,-104
O=C(O)COc1ccc2oc3ccccc3c2c1,23,14,36,5,-3,53*,·,68*,30
CCC(=O)N1CCN(c2ccc(NC(=O)c3ccc([N+](=O)[O-])o3)cc2)CC1,-15,106*,-1,-21,56*,61*,·,31,74*
Cc1ccc(S(=O)(=O)NC(C(=O)Oc2cc3oc(=O)cc(C)c3cc2Cl)C(C)C)cc1 (stereo not drawn),7,12,19,-9,34,7,·,·,·
CNC[C@@H](Cc1ccccc1)NC[C@@H](CC1CCCCC1)NCCCc1ccccc1,37,99*,-64,-96*,85*,85*,103*,0,106*
Cc1cccc(-c2nnn(CC/C(N)=N/O)n2)c1,-24,-83,-19,1,-1,-69,·,·,·
Fc1ccc(-c2csc(N3CCC(c4ccccc4)C3)n2)cc1 (stereo not drawn),-12,-331,7,-6,-10,-242,·,·,·
O=[N+]([O-])c1ccc(Oc2cccc(F)c2)c2ccncc12,15,18,33,-17,41,47*,·,30,79*
COc1ccccc1NC(=S)NC(=O)C(C)(C)C,-17,-27,6,13,-11,-13,·,·,·
Cc1cc(O)c(C(C)C)cc1C1(c2cc(C(C)C)c(O)cc2C)OC(=O)c2ccccc21,85*,111*,97*,1,33,50*,·,63*,107*
CC1C/C(=C/c2ccncc2)C(=O)/C(=C/c2ccncc2)C1 (stereo not drawn),66*,104*,100*,-55*,82*,94*,100*,·,·
O=C(Nc1nc2c(F)cc(F)cc2s1)c1ccco1,-49,-315,43,4,-72,-210,·,·,·
Cn1c(=O)[nH]c(=O)c2c1nc([N+](=O)[O-])n2Cc1ccccc1,16,117*,73*,-85*,109*,97*,103*,·,·
O=C1/C(=C\c2ccc(-c3ccccc3[N+](=O)[O-])o2)C(c2ccccc2)=NN1c1ccccc1,27,15,-12,-4,17,14,·,·,·
O=[N+]([O-])/C=C/c1cn(Cc2ccccc2)c2ccccc12,-10,55*,22,-8,-6,43*,·,71*,105*
CC(=O)Nc1ccc(NC(=O)CSc2nc(C)nc3sc(C)c(C)c23)cc1,-6,20,-37,-5,-23,18,·,·,·
CC1CCc2c(sc(NC(=O)CSc3ncn[nH]3)c2C#N)C1 (stereo not drawn),45,38,72*,-4,3,91*,·,95*,90*
COc1ccc(Cn2c(SCc3ccc(C)cc3)nc3cc(OC)c(OC)cc3c2=N)cc1Cl,27,99*,-2,-94*,96*,91*,103*,60*,105*
COc1ccc([C@H]2C[C@@H](O)[C@H](n3cc(C4CC4)nn3)CN2C(=O)C2CCCCC2)cc1,0,-2,5,1,-17,16,·,·,·
CCc1ccc(-c2nc(CS(=O)CC(=O)NCc3ccccc3)c(C)o2)cc1 (stereo not drawn),21,53*,57*,0,-3,50*,·,45*,55*
COc1cccc(-n2c(SCc3cc(=O)oc4cc(O)c(O)cc34)nc3ccccc3c2=O)c1,34,37,-17,-5,-11,32,·,·,·
COc1ccc(OCC(=O)OCC(=O)NCc2ccc(F)cc2)cc1,7,-2,0,7,-5,29,·,·,·
NC(=O)COC(=O)c1cccc2c1-c1ccccc1C2=O,-7,19,-8,2,5,19,·,·,·
CCOC(=O)C1=C(C)N=C2c3ccccc3C(=O)C2C1c1ccc(Cl)cc1 (stereo not drawn),-1,20,6,-7,-5,-6,·,·,·
SMILES,TROY NFkB inh,Peg3 prom inh,TWEAK-Fn14 inh,KKLEB tox,CF NFkB inh,HIF-2a block,Mdm2 MdmX conf,HIF-2a inh conf,HIF-1a cs
CN(c1cccnc1)c1ncnc2[nH]ncc12,-9,-9,-10,0,18,9,·,·,·
Cc1ccc(C(=O)O/N=C(\N)c2ccccn2)c(C)c1,87*,106*,104*,-46,30,89*,101*,·,·
O=C(Nc1ccc(N2CCN(C(=O)c3ccc(Cl)cc3)CC2)cc1)c1ccc([N+](=O)[O-])o1,7,104*,33,-78*,96*,97*,·,87*,107*
CNC[C@@H](CC1CCCCC1)NC[C@H](CC(C)C)NCCc1cccc(C(F)(F)F)c1,12,99*,-101,-72*,50,32,103*,·,·
O=C(Nc1sc2c(c1C(=O)O)CCCC2)c1ccccc1Cl,-35,-4,15,-5,9,-52,·,·,·
CCN1CCN(C(=S)c2ccc(-c3ccccc3)cc2)CC1,5,22,69*,6,-10,80*,·,95*,78*
COc1ccc(CC(N)c2csc(Nc3cc(Oc4ccccc4)ncn3)n2)cc1 (stereo not drawn),18,36,-29,-7,-9,13,·,·,·
COc1ccc(OCc2cccc(C(=O)Nc3cc(C)on3)c2)cc1,-56,-1,14,12,-29,66*,·,68*,-47
